# A selection: hits, their analogues and other compounds. The true share with any hit is near 4%.
# PAX8 inh HTS = lowers PAX8-driven luciferase in RMG-I cells | RMG-I TPO-luciferase reporter, SteadyGlo, 24 h | inhibition, % at 12.6 µM | 1.2% of 360,000 active;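 active = mean replicate inhibition at least 60% with every replicate also reaching 60%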;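 also: luciferase light reporting Pax8 driven TPO promoter activity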
# Gli-Sufu antag = Gli-Sufu pathway antagonism; Sufu-KO-LIGHT fibroblasts, Gli luciferase reporter luminescence; inhibition, % at 5 µM; 0.74% of 340,000 active;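 active = inhibition above about 55%, limit read from the data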
# Shn3 3UTR inh = inhibitors of Schnurri-3 3'UTR reporter in osteoblasts; Clone20 osteoblast Shn3 3'UTR firefly luciferase, 24 h; 0.52% of 360,000 active; inhibition, % at 12.5 µM;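 active = mean inhibition of at least 75% with every replicate also reaching 75%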
# Beta apoptosis = beta cell apoptosis inhibition; INS-1E cytokine-induced death, ATP luminescence, 48 h; percent of positive-control rescue, neutral wells zero; protection from apoptosis, % (concentration not given with the values); 0.8% of 300,000 active; AID 435005;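 active = Every replicate reaches about 75%, or at least half do and their mean reaches it too, limit read from the data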;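 also: higher means more ATP so stronger rescue from cytokine killing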
# CSC inhib = cancer stem cell inhibition | cancer stem cell-like cells viability, luminescence | inhibition, % at 7.5 µM | AID 2717 | 1.1% of 300,000 active; in the data active = inhibition above about 75%; tested in HMLE shEcad cells
# Mdm2-MdmX inh = inhibitors of human Mdm2/MdmX interaction; inhibition, % at 8 µM; SaOS-2 split-luciferase Mdm2/MdmX complementation, luminescence; O15151+Q00987; 3% of 330,000 active; AID 485346;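 active = inhibition of at least 50% at 8 µM in the primary screen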
# Target sequence (O15151 whole entry, looked up): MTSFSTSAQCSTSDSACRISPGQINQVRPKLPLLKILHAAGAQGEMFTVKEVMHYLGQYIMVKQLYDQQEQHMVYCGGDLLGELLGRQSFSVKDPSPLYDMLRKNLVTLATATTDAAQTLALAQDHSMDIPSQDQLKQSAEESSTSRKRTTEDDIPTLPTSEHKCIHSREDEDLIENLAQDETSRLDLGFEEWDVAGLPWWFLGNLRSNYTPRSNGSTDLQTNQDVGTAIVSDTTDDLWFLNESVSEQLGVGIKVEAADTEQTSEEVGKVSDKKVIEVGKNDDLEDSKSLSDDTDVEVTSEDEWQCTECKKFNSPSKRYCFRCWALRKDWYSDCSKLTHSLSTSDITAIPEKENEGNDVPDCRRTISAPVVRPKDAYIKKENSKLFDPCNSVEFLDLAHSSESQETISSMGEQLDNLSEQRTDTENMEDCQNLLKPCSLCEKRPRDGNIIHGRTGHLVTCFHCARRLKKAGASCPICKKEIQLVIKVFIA
# Target sequence (Q00987 whole entry, looked up): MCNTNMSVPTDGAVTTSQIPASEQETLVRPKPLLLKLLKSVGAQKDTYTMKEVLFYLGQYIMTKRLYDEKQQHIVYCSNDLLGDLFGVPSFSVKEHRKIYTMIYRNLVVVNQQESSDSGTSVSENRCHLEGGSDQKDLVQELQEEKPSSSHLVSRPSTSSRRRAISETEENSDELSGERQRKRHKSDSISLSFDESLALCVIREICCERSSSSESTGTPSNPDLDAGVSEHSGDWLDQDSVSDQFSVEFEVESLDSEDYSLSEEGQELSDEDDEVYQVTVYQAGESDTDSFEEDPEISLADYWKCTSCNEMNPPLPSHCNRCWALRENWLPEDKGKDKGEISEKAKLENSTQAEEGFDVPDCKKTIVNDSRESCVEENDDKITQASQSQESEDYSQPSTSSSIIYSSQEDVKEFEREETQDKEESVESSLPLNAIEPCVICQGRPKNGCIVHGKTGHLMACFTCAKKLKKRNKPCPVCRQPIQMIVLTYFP
# Gli antag conf = Gli-SUFU antagonism confirmation, single concentration; shares compounds with Gli-Sufu antag; Sufu-KO-LIGHT cells, Gli luciferase reporter, luminescence; inhibition, % at 5 µM; 40% of 2,500 active; AID 602428;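 active = mean inhibition at 5 µM reaching about 45%, limit read from the data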
# SufuKO cytotox = cytotoxic in Gli-SUFU antagonist counter-screen | shares compounds with Gli-Sufu antag | Sufu-KO-LIGHT cells cytotoxicity, ATP luminescence | cytotoxicity, % at 5 µM | 32% of 2,500 active | AID 651994;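 active = mean cytotoxicity at 5 µM above about 25%, limit read from the data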;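 also: cells exposed to compound overnight for roughly 16 to 18 hours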
# Wnt3a counter = counter-screen for Gli-SUFU antagonists: Wnt3a reporter inhibition. shares compounds with Gli-Sufu antag. Wnt-LIGHT cells, Wnt3a-driven luciferase reporter, luminescence. inhibition, % at 6.25 µM. 20% of 2,500 active;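 active = mean inhibition above about 25%, limit read from the data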
# A number is an active result; – = inactive; ? = inconclusive; · = not tested or not shown.
SMILES,PAX8 inh HTS,Gli-Sufu antag,Shn3 3UTR inh,Beta apoptosis,CSC inhib,Mdm2-MdmX inh,Gli antag conf,SufuKO cytotox,Wnt3a counter
O=C(c1ccc(CSc2nc3ccncc3[nH]2)cc1)N1CCN(c2cccc(Cl)c2)CC1,–,58,88,–,–,–,67,42,–
CC(C)c1cn([C@H]2C[C@@H]3O[C@H](CO)CC[C@@H]3O[C@@H]2CCc2ccc(-c3ccccc3)cc2)nn1,–,·,·,·,·,·,·,·,·
Oc1ccc(Cn2ccnc2)c2cccnc12,–,–,–,–,·,–,·,·,·
COc1ccc([C@H]2CC(=O)C=C(c3ccnc4ccc(Cl)cc34)C2)cc1,–,74,–,89,–,–,68,–,38
CCOc1ccc(C(=O)NC(=S)Nc2ccccc2N2CCCCC2)cc1[N+](=O)[O-],–,–,–,–,?,–,·,·,·
COc1ccc(C(=O)Nc2ccc3c(c2)C(=O)N(C)C[C@@H](OC)[C@@H](C)CN[C@@H](C)CO3)cc1,–,·,·,·,·,·,·,·,·
COc1ccc([C@@H]2[C@@H]3C(=O)N(C(C)(C)C)C(=O)[C@@H]3[C@]3(Cc4ccc(Cl)cc4)C(=O)N(c4ccc(OC)cc4)C(=O)N23)cc1,–,–,–,–,–,–,·,·,·
O=C(O)c1cc2nc(C3CC3)cc(C(F)(F)F)n2n1,–,56,–,–,–,–,–,–,–
O=C(CCN1C(=O)/C(=C/c2ccccc2)SC1=S)Nc1ccccn1,–,–,–,–,–,–,·,·,·
CCOc1ccc(S(=O)(=O)N(C)c2ccc(OCC(=O)NCc3ccco3)cc2)cc1,·,95,–,–,–,–,–,–,–
FC(F)Sc1ccc(-n2cc(-c3ccccc3)[n+]3c2CCC3)cc1,–,60,–,–,·,–,59,36,–
C[C@@H]1CCCCO[C@@H](CN(C)C(=O)c2ccccc2)[C@@H](C)CN([C@@H](C)CO)C(=O)c2cc(NS(=O)(=O)c3ccc(F)cc3)ccc2O1,–,·,·,·,·,·,·,·,·
Cc1cccc(C)c1NC(=O)CSc1nnnn1C,·,57,–,–,–,–,–,–,–
O=c1nc(N/N=C/c2ccccn2)cn[nH]1,–,67.3,?,–,81.9,–,70.7,32.6,77.7
COc1cc(C(=O)N(C)CC2CCN(CCc3cccc(C(F)(F)F)c3)CC2)ccc1C,–,57.8,–,–,–,–,–,–,–
Cn1c(C(=O)N2CCN(c3ccc(Cl)cc3)CC2)cc2c(=O)[nH]c3ccccc3c21,·,–,–,–,–,–,·,·,·
O=C(CSC(=S)N1CCCC1)c1cc(Br)cc(Br)c1O,–,85,·,–,–,–,–,–,–
C[C@@H]1CN([C@@H](C)CO)C(=O)c2cccc(NS(=O)(=O)c3ccc(Cl)cc3)c2O[C@H]1CN(C)Cc1ccc(Cl)c(Cl)c1,–,·,·,·,·,·,·,·,·
COc1ccc(C(=O)NCCN(C)C)c2nc3ccccc3cc12,–,64,93,·,·,·,70,38,–
O=C(COC(=O)c1cnc(Cl)c(Cl)c1)NCCC1=CCCCC1,–,–,–,–,–,–,–,–,–
Cc1ccc(C)c(N2CC(O)(c3cccs3)[N+]3=C2CCCC3)c1 (stereo not drawn),–,62,–,–,–,–,50,27,–
Cc1ccc(S(=O)(=O)Nc2cccc3c2O[C@@H](CN(C)CC2CC2)[C@H](C)CN([C@H](C)CO)C3=O)cc1,–,·,·,·,·,·,·,·,·
O=C(NN1CCOCC1)c1cc(-c2cccs2)nc2ccccc12,–,–,–,–,–,–,·,·,·
CC(Nn1cnnc1)c1cc(Cl)ccc1O (stereo not drawn),–,97.6,–,–,–,–,–,–,–
COc1ccc2ccccc2c1/C=N\NC(=O)c1cccnc1,–,–,–,·,–,–,·,·,·
SMILES,PAX8 inh HTS,Gli-Sufu antag,Shn3 3UTR inh,Beta apoptosis,CSC inhib,Mdm2-MdmX inh,Gli antag conf,SufuKO cytotox,Wnt3a counter
C[C@H](CO)N1C[C@H](C)[C@H](CN(C)C(=O)Nc2ccc(-c3ccccc3)cc2)OCc2ccccc2-c2ccccc2C1=O,–,·,·,·,·,·,·,·,·
COc1cccc(-c2ccc3c(c2)[C@H]2[C@H](CCN2S(=O)(=O)c2ccccc2C)[C@H](CO)N3C)c1,–,·,·,·,·,·,·,·,·
Cc1ccc(/C=N/NC(=O)Cn2nccc2C)o1,·,60.4,–,–,–,–,–,–,–
COc1ccc2nc3sc(C(=O)N4CCN(C)CC4)cc3cc2c1,·,94,–,–,–,–,–,–,–
O=C(c1ccc(CSc2nc3ccncc3[nH]2)cc1)N1CCCCCC1,–,–,–,–,–,–,·,·,·
O=C(C1CCC1)N1C[C@H]2[C@@H](c3ccccc31)[C@H](CO)N2C(=O)c1ccccc1F,–,·,·,·,·,·,·,·,·
OC(COC(c1ccc(Cl)cc1)c1ccc(Cl)cc1)CN1CCN(c2ccccn2)CC1 (stereo not drawn),–,–,–,–,–,–,·,·,·
COc1cccc(C(=O)Nc2ccc3c(c2)CCCN3C(=O)c2cccs2)c1OC,–,–,–,–,–,–,·,·,·
COC(=O)C1=C(C)N(CC2CC2)C(=NCc2cccc(Cl)c2)N[C@H]1c1ccccc1,–,–,–,·,–,–,·,·,·
CS(=O)(=O)c1nc(S(=O)(=O)c2ccc(Cl)cc2)c(NCCCn2ccnc2)s1,–,57,–,–,–,–,–,–,–
O=C(C[C@@H]1CC[C@@H]2[C@H](COC[C@H](O)CN2C(=O)Nc2cccc(Cl)c2)O1)N1CCCCC1,–,·,·,·,·,·,·,·,·
COc1cc(OC)cc(C(=O)OCC(=O)c2ccc(S(=O)(=O)N3CCCCC3)cc2)c1,–,96,–,–,·,–,–,–,–
Cc1cc(C)c(C(N)=O)c(SCC(=O)c2cc(C)n(-c3cc(C)on3)c2C)n1,–,–,90,–,–,–,60,33,–
O=C(CSc1nnnn1C1CC2CCC1C2)Nc1ccnc2ccccc12 (stereo not drawn),·,83,–,·,–,–,85,35,–
Cc1sc2ncnc(NCC(O)c3ccc([N+](=O)[O-])cc3)c2c1C (stereo not drawn),–,68,–,79,–,–,71,30,–
COc1ccc(-c2nc3n(c(=O)c2C#N)CCS3)cc1,–,56,–,–,–,–,–,–,–
C[C@H]1CN([C@@H](C)CO)C(=O)c2cc(C3=CCCC3)cnc2O[C@H]1CN(C)S(=O)(=O)c1cn(C)cn1,–,·,·,·,·,·,·,·,·
COC(=O)c1ccc(NC(=O)COc2coc(CN3CCc4ccccc43)cc2=O)cc1,·,–,–,–,–,–,·,·,·
COc1cc(C(=O)NC2CCCc3c2cnn3-c2ccccc2F)cc(OC)c1OC (stereo not drawn),–,61.1,89.4,–,–,–,47.7,34.1,–
COCCn1c(=NC(=O)c2cc(-c3cccs3)nc3ccccc23)sc2cc(S(N)(=O)=O)ccc21,–,–,–,–,–,–,·,·,·
CC(=O)NCCC(=O)Nc1nc(-c2cccs2)c(-c2cccs2)s1,–,–,–,–,·,–,–,–,–
Cc1cc(N2CCN(c3nc(-c4ccc([N+](=O)[O-])cc4)cs3)CC2)c2ccccc2n1,–,63,–,–,–,–,–,–,–
O=C(C[C@@H]1CC[C@H]2[C@@H](COC[C@H](O)CN2Cc2ccc(F)cc2)O1)NCc1ccncn1,–,·,·,·,·,·,·,·,·
C[C@H](CO)N1C[C@H](C)[C@H](CN(C)Cc2ccc(Cl)c(Cl)c2)Oc2c(NS(C)(=O)=O)cccc2C1=O,–,·,·,·,·,·,·,·,·

# Screening results (PubChem BioAssay)
